# In the library only some 11% were active in any assay of this set; here they are far more common.
# 12-hLO inh: 12-hLO (ALOX12) enzyme inhibition; P18054; purified 12-hLO, xylenol orange hydroperoxide absorbance; Potency, µM (series often up to 57.1 µM), for inactives: at the top dose activity change, negative = inhibition, actives largely listed as inhibitors; hit rate 0.12% among 150,000; AID 1452; further: potency means the concentration at half of the fitted maximal effect; nearly all actives have a fitted effect of over 55% in size
#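 Lipoxygenase turnover measured by absorbance at 573 and 405 nm after Fe-XO development. Human 12hLO 150 nM, arachidonate 40 uM, pH 7.0 Hepes buffer with detergent; 15 min compound preincubation, 30 min reaction.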
# ALDH1A1 block: blocks purified human ALDH1A1 activity. P00352. Purified ALDH1A1, NADH fluorescence, propionaldehyde substrate. Potency, µM (doses to about 75.3 µM), for the others: top-dose activity, negative = inhibition, hits mostly inhibitors. hit rate 7.3% among 220,000; active means well fitted inhibition curve with a large enough effect, not every such curve was filed as active; inconclusive means small, poorly fitted or top-dose-only effect, or another doubt; inactive means no such curve, though single readings can be large or run the other way;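 further: potency means the concentration at half of the fitted maximal effect; plate controls were no enzyme wells and a reference inhibitor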
# IMPase Li cell: membrane-permeable IMPase blocker, potentiated with lithium | Potency, µM (titrated, usually from 59.4 µM), for the others: at the highest dose activity, negative = IMPase inhibition, usual class: inhibitors | CHO-M1 cells, IP1 TR-FRET (IP-One), carbachol + lithium | hit rate 0.35% among 210,000 | AID 1457;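 further: IP1 builds up when IMPase is blocked and the TR-FRET signal falls; potency means the concentration at half of the fitted maximal effect; plate controls were basal vehicle for no effect and high inhibitor control for full effect; nearly all actives have a fitted effect of over 50% in size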
#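 Steps: plate 2000 CHO-M1 cells per well and culture 16–30 h; add compound and lithium; incubate 30 min, 37C; add d2-IP1 tracer and Eu cryptate anti-IP1 antibody in lysis buffer; read after 10 min at room temperature.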
# HPGD block: inhibitors of human 15-hydroxyprostaglandin dehydrogenase (HPGD); P15428; purified HPGD, NADH fluorescence kinetic, PGE2 substrate; Potency, µM, inactives show top-dose activity change, negative = inhibition, usual class: inhibitors; hit rate 4.3% among 150,000; active means well fitted inhibition curve with a large enough effect, not every such curve was filed as active; inconclusive means small, poorly fitted or top-dose-only effect, or another doubt; inactive means no such curve, though single readings can be large or run the other way; further: potency means the concentration at half of the fitted maximal effect
# Target sequence (P15428 whole entry, looked up): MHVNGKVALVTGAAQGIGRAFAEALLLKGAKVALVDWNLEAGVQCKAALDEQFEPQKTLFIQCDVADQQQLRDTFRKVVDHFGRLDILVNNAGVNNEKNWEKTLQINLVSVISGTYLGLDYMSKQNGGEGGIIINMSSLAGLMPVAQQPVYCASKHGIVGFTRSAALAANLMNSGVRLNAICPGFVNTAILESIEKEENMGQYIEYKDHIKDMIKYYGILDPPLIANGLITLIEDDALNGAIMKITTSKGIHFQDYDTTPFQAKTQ
#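 20 nM HPGD preincubated 15 min at room temperature with compound in 50 mM Tris-HCl pH 8, 0.01% Tween 20. Started with 1 mM NAD+ and 30 uM prostaglandin E2; NADH fluorescence (360/450 nm) read 5 times over 30-s intervals, last minus first.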
# IMPase cell inh: membrane-permeable compound that blocks inositol monophosphatase | P97697 | CHO-M1 cells, IP1 accumulation, HTRF TR-FRET ratio | inhibition (IP1 accumulation), % at 46.1 µM | 120,000 tested, under 10 active; active means well fitted curve in the direction sought with a large enough effect in the signal ratio, not every such curve was filed as active; inconclusive means small, poorly fitted or top-dose-only effect, or a change in a side signal; inactive means no such curve, though single readings can be large or run the other way; the % refers to the signal ratio;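 further: cells stimulated with carbachol in lithium chloride buffer; plate controls were DMSO basal wells for no effect and reference inhibitor wells for full effect; higher means more IMPase inhibition seen as more IP1 and lower FRET ratio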
# Target sequence (P97697 whole entry, looked up): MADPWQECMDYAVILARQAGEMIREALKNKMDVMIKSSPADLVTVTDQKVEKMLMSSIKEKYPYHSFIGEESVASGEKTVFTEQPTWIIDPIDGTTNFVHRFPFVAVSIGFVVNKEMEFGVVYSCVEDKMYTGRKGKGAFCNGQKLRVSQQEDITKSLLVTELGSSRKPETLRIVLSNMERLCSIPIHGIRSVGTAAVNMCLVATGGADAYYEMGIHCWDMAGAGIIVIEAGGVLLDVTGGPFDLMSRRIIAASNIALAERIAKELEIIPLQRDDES
#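 Elevated IP1 in lysates lowers TR-FRET signal (665/620 ratio and 620 channel reported). Cells were CHO-M1, given carbachol (50 uM as added) plus 50mM LiCl, pH 7.4, 30 min, 37C; compounds titrated up to 46 uM; AC50 by Hill equation.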
# PNC inhibitor: perinucleolar compartment assembly inhibition. AID 2417. activity change (PNC), negative = inhibition, % at 10 µM. PC3M PTB-GFP, PNC prevalence imaging, 16 h; active compounds read low. hit rate 3.1% among 140,000;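 active means readout at or below -70, meaning at least 70% loss of cells showing the perinucleolar compartment, a nuclear body marking cancer cells; inconclusive means readout between -30 and a set limit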;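 further: plate controls were DMSO wells for no effect and camptothecin positive control wells for full effect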
#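 Compounds are pinned in duplicate onto adhered PC3M cells stably expressing GFP-tagged PTB and incubated 16 h at 37 C. Cells are then fixed, nuclei stained with Hoechst, and PNC-positive cells counted.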
# Active calls of the source: *; ? = inconclusive; · = not tested or not shown; [ ] = dose if it differs, or a comment. Unless noted, the call rests on the fitted dose curve; in most records, active means well fitted curve in the direction sought with a large enough effect; inconclusive means small, poorly fitted or top-dose-only effect, or another doubt; inactive means no such curve, though single readings can be large; an effect the other way counts as inactive or inconclusive. Unless noted, on the % scale 0 is the no-effect control and ±100 the full control effect.
SMILES,12-hLO inh,ALDH1A1 block,IMPase Li cell,HPGD block,IMPase cell inh,PNC inhibitor
Cn1c(NC(=O)COc2ccccc2)cc(=O)n(C)c1=O,2%,25µM*,-4%[38.3 µM],-7%,2,50
CCc1ccc(CN(C)C(=O)CCc2nnc(CCc3ccccc3OC)o2)nc1,·,1%,6%,·,·,·
Cc1ccc(-c2ccc(/C=C(\C#N)C(=O)Nc3cc(C)nn3-c3ccccc3)o2)cc1,1%,11%,-4%,-8%,-5,10
O=C(O)CCc1c2ccc(=O)c(O)c-2oc2c(O)c(O)ccc12,-29%[11.4 µM],?,-3%,2.8µM*,·,·
O=C(N/N=C/c1c(Nc2cccc(C(F)(F)F)c2)nc2ccccn2c1=O)c1ccccc1,-2%,5%,6%[38.3 µM],-10%,0,15
O=C(/C=C/c1cn(CC(O)CN2CCCCC2)c2ccccc12)c1cccs1 (stereo unspecified),-7%,14µM*,0%,-19%,·,?
N#Cc1c(-c2ccccc2)nc(SCC(=O)N(c2ccccc2)c2ccccc2)[nH]c1=O,-1%,13µM*,-18%,28µM*,-24,-27
Cc1ccc(S(=O)(=O)N/N=C\c2ccc([N+](=O)[O-])o2)cc1,-2%,?,2%,-19%,0,-112*
CC(C)(C)c1ccc(C2Sc3ccccc3NC3=C2C(=O)c2ccccc23)cc1 (stereo unspecified),·,·,·,·,10,·
O=C(CSc1nnc(CNc2ccc(F)cc2)o1)N1c2ccccc2Sc2ccccc21,-7%,3%,23%[38.3 µM],-6%,2,65
CCN(CC)S(=O)(=O)c1ccc(Cl)c(C(=O)NCc2ccccc2Cl)c1,-6%,7.9µM*,-3%[38.3 µM],-6%,1,-12
COc1cc(NS(=O)(=O)c2ccc(OC)c(C)c2C)c(OC)cc1Cl,-10%,?,37%[38.3 µM],-17%,6,-108*
CC(C(=O)Nc1sc2c(c1C(=O)NCc1ccco1)CCCC2)N1C(=O)c2ccccc2C1=O (stereo unspecified),-3%,-5%,25%[38.3 µM],-9%,-6,20
COc1ccc(NC(=O)c2cc3c(s2)CCC3)cc1S(=O)(=O)N1CCOCC1,-3%,0.56µM*,13%[38.3 µM],-19%,6,21
CCCCCOC(=O)C1=C(C)Nc2nnnn2C1c1ccccc1Cl (stereo unspecified),-22%,2µM*,42%[38.3 µM],-6%,5,-13
O=C1CC(Nc2ccc(N3CCOCC3)cc2)C(=O)N1CCc1ccccc1 (stereo unspecified),?,25µM*,23%[38.3 µM],-10%,10,5
CC(C)C(=O)N1CCN(c2ccc([N+](=O)[O-])c(NC(C)c3ccccc3)c2)CC1 (stereo unspecified),-8%,22µM*,13%,-18%,·,-2
CNC(=S)NNC(=O)c1ccccc1Br,2%,?,-3%,-14%,·,7
CN(C)c1ccc(/C=[N+](\[O-])C2SC(=S)N(C)C2(C)C)cc1 (stereo unspecified),-1%,0.45µM*,-18%[38.3 µM],-25%,6,18
Oc1oc(-c2ccccc2)nc1C=Nc1ccccc1,-21%,?,46%[38.3 µM],-22%,-1,10
O=C1c2ccccc2C(=O)c2c1ccc(C(=O)N1CCCCC1)c2NCCO,0%,0%,5%[38.3 µM],?,?,?
Nc1nc2ccccc2[nH]1,0%,20µM*,1%,-11%,·,·
CC(=O)Nc1ccccc1C=C1c2ccccc2-c2ccccc21,-1%[11.4 µM],9%[13.5 µM],0%,-8%,·,·
CC1CC(C)(C)N2C(=O)C3(Nc4ccccc4S3)c3cccc1c32 (stereo unspecified),-16%,?,-11%[38.3 µM],-11%,-3,-10
CCN(CC)S(=O)(=O)c1cccc(-c2n[nH]c(=S)n2/N=C/c2ccc(OC(F)F)cc2)c1,-16%,?,-1%,3.2µM*,7,72
SMILES,12-hLO inh,ALDH1A1 block,IMPase Li cell,HPGD block,IMPase cell inh,PNC inhibitor
FC(F)(F)c1cc(NC(=S)Nc2ccc3cc4ccccc4cc3c2)cc(C(F)(F)F)c1,·,-9%,13%,-17%,·,·
O=C(c1cccc(Cl)c1)N1CCC(=O)N([C@H](COCc2cccc(Cl)c2)Cc2ccccc2)CC1,-3%[0.00818 µM],-7%[50.4 µM],16%,-3%,·,·
COc1ccc2cc(/C=C3\SC(=S)NC3=O)c(N3CCOCC3)nc2c1,6%,22%,1%,20µM*,·,?
CCCCOc1ccc(CN2CCC(O)CC2)cc1,3%,32µM*,39%[38.3 µM],-20%,13,-100*
NC(=O)N[C@H](CC(=O)O)C(=O)O,2%[11.4 µM],13%[13.5 µM],-2%,-16%,·,·
C=CCNC(=S)NNc1nc(Nc2ccccc2)nc(N2CCCCC2)n1,·,16µM*,7%,·,·,·
CCCCCCNC(=O)Nc1ccc(S(=O)(=O)Nc2ccc(CCNC[C@H](O)COc3ccc(O)cc3)cc2)cc1,-6%,-3%,1%,-19%,·,·
Cc1nn(C(=O)c2ccc(Cl)cc2)c(C)c1Sc1ccc(Cl)cc1,·,·,·,·,-10,·
CCOC(=O)c1sc(NC(=O)CCN2CCC(C)CC2)c(C(=O)OCC)c1C,·,2.5µM*,-5%,·,·,·
Cc1ccc(-c2nnc3c4ccccc4c(C)nn23)cc1NC(=O)c1ccccc1Cl,·,·,·,·,1,·
COc1cccc2cc(/C(C)=N/Nc3nc(-c4cc(C)ccc4C)cs3)c(=O)oc12,1%,?,49%[38.3 µM],32µM*,-10[1.84 µM],8
O=S(=O)(NCCC1=CCCCC1)c1cccc(S(=O)(=O)N2CCOCC2)c1,-2%,10µM*,·,·,14,10
Cc1nc2ccccc2c2oc(C(=O)N3CCN(C(=O)c4ccco4)CC3)cc12,3%,?,28%[38.3 µM],-22%,-3,27
CC(=O)OCC1=C(C(=O)O)N2C(=O)[C@@H](NC(=O)CSc3ccncc3)[C@@H]2SC1,-5%[25.6 µM],2%[20.9 µM],-1%,-3%,3[20.6 µM],·
O=C(Nc1cccc(F)c1)N1CCCC2(CCN(C(=O)c3ccco3)CC2)C1,2%,?,13%,-18%,·,·
CCOc1ccc(C(Nc2cccnc2)c2cc(Cl)c3cccnc3c2O)cc1 (stereo unspecified),·,1.3µM*,-6%,·,·,·
[C-]#[N+]c1cc(-c2ccncc2)c(C)[nH]c1=O,·,-9%,-11%,·,·,·
COC(=O)C1=C(C)N(Cc2ccccc2)[C@]23O[C@](C(=O)OC)(C(=O)N2C1c1ccccc1)C(C(=O)OC)=C3C(=O)OC (stereo partly specified),·,11%[13.5 µM],·,·,·,·
Cc1cccc(C)c1N=C1SC(CC(=O)Nc2c(C)cccc2C)C(=O)N1CCc1ccccn1 (stereo unspecified),-1%,2%,3%,-6%,·,-112*
COc1ccc(Cc2n[nH]c(=S)o2)cc1,·,?,-2%,·,·,·
CC(C)c1ccc(C2NC(=S)NC3=C2C(=O)CC(C)(C)C3)cc1 (stereo unspecified),-4%,2µM*,0%,-11%,1,4
CN(C)Cc1ccccc1-c1cc(N(C)C)ncn1,-3%,-5%,-2%,-4%,·,·
Cc1ccc(NC2=Nc3ccccc3CC2)cc1,-9%,-1%,36%[38.3 µM],32µM*,15,34
CC(N)CCCP(=O)(O)O (stereo unspecified),·,-1%,3%,·,·,·
CC(=O)Oc1c(C)cc(OCC(O)CNC(C)C)c(C)c1C (stereo unspecified),-1%[0.00818 µM],9%,6%,-3%,·,·

# Assay outcomes (PubChem BioAssay)
